Data: PubChem BioAssay (Tox21)
Where “and” joins values, the source holds several entries; their conditions need not be identical. Equal entries are not always repeated. Results filed as inconclusive are left out. A call without a number means that no potency is given here. The source holds several records for some structures; these can differ, active in one and inactive in another. Calls of active or inactive are those of the source. Calls follow the shape of the full dose curve.
Potency is read from the fitted curve at half-maximal effect.

Assay: qHTS assay to identify small molecule agonists of the progesterone receptor (PR) signaling pathway - cell viability counter screen (AID 1346799); also: nearly all actives have a fitted effect of over 45% in size
Settings: PR-UAS-bla HEK293T viability, CellTiter-Glo luminescence, 16 h; series mostly up to 92.4 µM
Excerpt: National Center for Advancing Translational Sciences [NCATS]
NIH Chemical Genomics Center [NCGC]
U.S. Environmental Protection Agency [EPA]
National Institutes of Environmental Health Sciences [NIEHS]
National Toxicology Program [NTP]
U.S. Food and Drug Administration [FDA]
Progesterone receptor (PR), a nuclear hormone receptor, plays an important role in development, metabolic homeostasis and reproduction. It is activated by the steroid hormone progesterone. Endocrine disrupting chemicals (EDCs) and their interactions with steroid hormone receptors like PR causes disruption of normal endocrine function. To identify the compounds that stimulate PR signaling, a PR-UAS-bla GripTite cell line i.e. PR-UAS-bla HEK293T (Invitrogen, Carlsbad, CA, USA) containing a beta-lactamase reporter gene under the control of an UAS response element was used to screen Tox21 10K compound library. The cytotoxicity of the Tox21 compound library against the PR-bla cell line was tested in parallel by measuring the cell viability using CellTiter-Glo assay in the same wells.
Tox21 Assay Protocol Summary:
PR-UAS-bla HEK293T cells were dispensed at 3,000 cells/5 uL of assay medium containing 2% charcoal stripped FBS per well into black wall/clear-bottom 1536-well plates using a Multidrop Combi (ThermoFisher Scientific, Waltham, MA) dispenser. After the assay plates were incubated at a 37C and 5% CO2 for 6 hr, 23 nL of compounds dissolved in DMSO, positive controls or DMSO only was transferred to the assay plate by a Pintool station (Kalypsys, San Diego, CA). The plates were incubated at 37C and 5% CO2 for 16 hr. Then 1 uL of LiveBLAzer B/G FRET substrate was added using a Flying Reagent Dispenser (FRD, Aurora Discovery, San Diego, CA), the plates were incubated at room temperature for 2 hours, and fluorescence intensity was measured by an Envision plate reader (PerkinElmer, Shelton, CT). For cell viability readout that measures cytotoxicity, 4 uL/well of CellTiter-Glo reagent was added into the assay plates using a FRD. After 30 min incubation at room temperature, the luminescence intensity in the plates was measured using a ViewLux (PerkinElmer) plate reader.
For `CC[C@H](O)C(C[C@H](C)N(C)C)(c1ccccc1)c1ccccc1`, the Potency was “inactive”. In the case of `OCC(Cl)CCl` (stereo not given), the Potency is reported as “inactive”. In the case of `CCCCCCCCSC(=O)Oc1cc(Cl)nnc1-c1ccccc1`, the Potency is reported as “inactive”. With `COC(=O)c1ccccc1CS(=O)(=O)NC(=O)Nc1nc(OC)cc(OC)n1` the Potency was “inactive”. For `CCNP(=S)(OC)O/C(C)=C/C(=O)OC(C)C` (stereo not given), the Potency was “inactive”. For `CC[C@H](N)c1ccccc1`, the Potency was “inactive”. In the case of `O=C(Cl)CCl`, the Potency is reported as “inactive”. For `CC(Cl)(Cl)Cl`, the Potency was “inactive”. With `ClCCCCCCCl` the Potency was “inactive”. In the case of `NC(=O)CS(=O)C(c1ccccc1)c1ccccc1` (stereo not given), the Potency is reported as “inactive”. For `c1cncc([C@@H]2CCCCN2)c1`, the Potency was “inactive”. With `CN(C)C1CCCCC1` the Potency was “inactive”. With `CCCC[N+](=O)[O-]` the Potency was “inactive”. With `CCN(CCO)CCO` the Potency was “inactive”. In the case of `OP(O)c1ccccc1`, the Potency is reported as “inactive”. For `C/C(=N\NC(=O)Nc1cc(F)cc(F)c1)c1ncccc1C(=O)O`, the Potency was “inactive and 68.6 µM (active)”. With `S=C=S` the Potency was “inactive”. With `CCNc1nc(NCC)nc(SC)n1` the Potency was “inactive”. In the case of `CCOC(=O)CC(SP(=S)(OC)OC)C(=O)OCC` (stereo not given), the Potency is reported as “inactive”. With `CCCC(C)C1(CC)C(=O)N=C(S)NC1=O` (stereo not given) the Potency was “inactive”. In the case of `CCOC(=O)CCl`, the Potency is reported as “inactive”. In the case of `O=C(O)c1c(Cl)ccc2cc(Cl)cnc12`, the Potency is reported as “inactive”. For `CC1NCCOC1c1ccccc1` (stereo not given), the Potency was “inactive”. In the case of `CCOC(=O)c1ncn2c1CN(C)C(=O)c1c(I)cccc1-2`, the Potency is reported as “inactive”. For `C=C(C)[C@H]1CN[C@H](C(=O)O)[C@H]1CC(=O)O`, the Potency was “inactive”. With `CCCCCCC1CCOC1=O` (stereo not given) the Potency was “inactive”. For `CCC(C(N)=O)N1CCCC1=O` (stereo not given), the Potency was “inactive”. For `CN(C)CCc1c[nH]c2cccc(OP(=O)(O)O)c12`, the Potency was “inactive”. In the case of `CNC(=O)O/N=C(/CSC)C(C)(C)C`, the Potency is reported as “inactive”. For `CC(Cc1ccccc1)NCCn1cnc2c1c(=O)n(C)c(=O)n2C` (stereo not given), the Potency was “inactive”. For `COc1ccccc1OC`, the Potency was “inactive”. With `CCN(CC)CCOC(=O)C(O)(c1ccccc1)c1ccccc1` the Potency was “inactive”. With `COc1ccc2c(C(=O)c3ccc(Cl)cc3)c(C)n(CC(=O)O)c2c1` the Potency was “inactive”. With `O=C(Cl)c1ccccc1` the Potency was “inactive”. In the case of `CCC1(c2ccccc2)C(=O)N(COC)C(=O)N(COC)C1=O`, the Potency is reported as “inactive”. In the case of `NC(=O)OCCCc1ccccc1`, the Potency is reported as “inactive”. In the case of `NCC1(CC(=O)O)CCCCC1`, the Potency is reported as “inactive”. With `CS(=O)(=O)c1ccc(C(=O)C2C(=O)CCCC2=O)c(Cl)c1COCC(F)(F)F` the Potency was “inactive”. For `NC1(c2ccccc2)CCCCC1`, the Potency was “inactive”. With `CC(C)(O)C(Cl)(Cl)Cl` the Potency was “inactive”.
